Experimental data: PubChem BioAssay AID1706 (The Scripps Research Institute Molecular Screening Center, 2009)
Out of some 290,000 compounds screened, about 400 (0.14%) were called active. Only a selection was taken, and actives are over-represented in it overall. Unmarked numbers belong to inactive results. Rule as the data show it: active = inhibition above about 12%; inactive = the rest.

target: Replicase polyprotein 1ab (Severe acute respiratory syndrome coronavirus) (UniProt P0C6X7); experiment: SARS-CoV 3CLpro protease inhibitors, primary screen, biochemical, quenched FRET (AID 1706); settings: recombinant SARS-CoV 3CLpro, quenched FRET peptide cleavage; at 6 µM; stronger effect = higher value

Structure (SMILES) | inhibition
CCN(CC)S(=O)(=O)c1ccc(Cl)c(C(=O)NCCN2CCOCC2)c1 | -0.28%
COc1ccc(NC(=O)CSc2nncc(=O)n2N)cc1OC | -1.55%
O=C(NC(Cc1ccccc1)C(=O)O)/C(=C\c1ccccc1)NC(=O)c1ccco1 (centres undefined) | 1.59%
COc1cc(C(=O)NCCOC(=O)c2cccc(N(C)C)c2)cc(OC)c1OC | 0.81%
Cc1c(C(=O)NCCN2CCOCC2)sc2nc(-c3ccc(F)cc3)cn12 | 3.35%
O=C(NCCc1ccccc1Cl)C1CCC(=O)N(CCCc2ccccc2)C1 (centres undefined) | 0%
CC(C)c1ccc(C2C(C(=O)c3ccco3)=C(O)C(=O)N2CC2CCCO2)cc1 (centres undefined) | -0.41%
COC(=O)COc1cccc2c(=O)n(CC(=O)NCc3ccccc3)ccc12 | 12.8% (active)
O=C(NCc1ccco1)C(c1ccncc1)N(C(=O)Cn1nnc2ccccc21)c1ccccc1 (centres undefined) | 1.89%
Cc1ccc(C(=O)NCCN2CCOCC2)cc1C | 13.4% (active)
Nc1ncc(CN2CCCC(C(=O)Nc3ccc(-c4ccco4)cc3)C2)cn1 (centres undefined) | -4.02%
COCC1CCN(C(=O)c2ccc3oc(Cc4ccccc4)nc3c2)C1 (centres undefined) | 1.1%
COc1ccc(CN(C)C(=O)CC(c2ccccc2)c2ccccc2)cc1 | 4.64%
CCOC(=O)c1cccc(NC(=O)C2CCN(c3ncnc4c3nc3n4CCCCC3)CC2)c1 | 6.86%
Cc1nn2c(=O)cc(COC(=O)c3ccc(NC(=O)C(C)(C)C)cc3)nc2s1 | -0.62%
Cc1cccc[n+]1CC(=O)c1ccccc1 | 3.16%
CC(Sc1nnc(CNC(=O)c2ccccc2F)n1C)C(=O)Nc1nccs1 (centres undefined) | -0.59%
CCOc1ccc(-c2n[nH]c(C)c2-c2ccccn2)c(O)c1 | 3.95%
COCCNC(=O)C(c1ccc(C)o1)N(Cc1ccccc1)C(=O)Cn1nnc2ccccc21 (centres undefined) | 0.75%
O=C(C1CCC(C(=O)N2CCCC2)CC1)N1CCCC1 (centres undefined) | -3.63%
CC(C)(C)C(=O)NC1CC2CCCC(C1)N2C(=O)Nc1ccccc1F (centres undefined) | -4.3%
Cc1cccc(OCC(=O)Nc2ccc(C(=O)O)cc2NC(=O)COc2cccc(C)c2)c1 | 6.23%
O=C(Cc1ccc(Br)cc1)NCCN1CCOCC1 | -3.15%
CCc1ccc(-n2c(SCc3cc(=O)n4cc(Br)ccc4n3)nc3[nH]ncc3c2=O)cc1 | 0.2%
CN(CC(=O)Nc1cccc(F)c1)CC(=O)Nc1cccc([N+](=O)[O-])c1 | 0.23%
COc1ccc(Cc2nc3ccc(C(=O)N4CCC(N(C)C)C4)cc3o2)cc1 (centres undefined) | -1.77%
Cc1nn(C)c(C)c1C(C)NC(=O)c1ccc(OC2CCN(Cc3ccccn3)CC2)cc1 (centres undefined) | 3.56%

Structure (SMILES) | inhibition
COc1cc(CCC(=O)N2CCN(c3ccccc3Cl)CC2)cc(OC)c1OC | -0.35%
O=C(COc1ccc(S(=O)(=O)Nc2cccc(C(F)(F)F)c2)cc1)N1CCOCC1 | -1.24%
Cc1cccc(C(=O)Nc2nnc(S(=O)(=O)N3CCCCCC3)s2)c1 | 0.72%
CN1CCN(CC(=O)Nc2cccc([N+](=O)[O-])c2)CC1 | 15.7% (active)
Cc1ccc2c(c1)sc1ncc(NC(=O)c3ccccc3)c(=O)n12 | -0.46%
CCC(C)(C)NC(=O)C(c1ccc(O)cc1)N(C(=O)Cn1nnc2ccccc21)c1ccc(NC(C)=O)cc1 (centres undefined) | 27.5% (active)
CCC(C)(C)NC(=O)CN(C(=O)CCC(=O)Nc1nccs1)c1ccc2c(c1)OCO2 | -3.34%
O=C(NCCCN1CCCCC1)C1CCCN(c2ncnc3c2nc2n3CCCCC2)C1 (centres undefined) | 1.81%
COc1ccc(NC(=O)c2ccccc2[N+](=O)[O-])cc1OC | 3.06%
CCC(C)N1C(=S)SC(C)(C)C1N(O)C(=O)NC1CCCCC1 (centres undefined) | -0.75%
O=C(NCCCN1CCOCC1)C1CCCN(S(=O)(=O)N2CCCCC2)C1 (centres undefined) | 0.26%
CC(C)C[C@@H](CO)N1CCN(Cc2ccc(O)cc2)CCC1=O | -3.5%
Cc1ccc(CNC(=O)C2(C(F)(F)F)C/C(=C\Cc3ccccc3)CCCO2)o1 (centres undefined) | 2.14%
CC(=O)Nc1ccc(S(=O)(=O)N(C)CC(=O)NCCC2=CCCCC2)cc1 | -0.77%
CN(C)S(=O)(=O)c1cccc(C(=O)OCC(=O)N2CCCC2=O)c1 | 0.39%
COc1ccc(C(C(=O)NC(C)(C)C)N(C(=O)Cn2nnc3ccccc32)c2ccc(C(C)=O)cc2)cc1O (centres undefined) | 3.87%
CN1CCN(C(=O)c2ccc(NS(=O)(=O)c3ccccc3)cc2)CC1 | -0.96%
O=C(NCCCn1ccnc1)c1cc2c(s1)CCCC2 | -1.18%
Cc1cccc([C@@H]2[C@@H]3C(=O)N(Cc4ccccc4)C(=O)[C@@H]3[C@]3(C)C(=O)N(c4ccc(Br)cc4)C(=O)N23)c1 | -2.23%
COc1ccc(C)cc1N(CC(=O)NC(C)c1ccccc1)S(C)(=O)=O (centres undefined) | -1.09%
COc1cccc(CN(C)CC(O)COC(c2ccccc2)c2ccccc2C)c1 (centres undefined) | -1.74%
O=C(NC1CCCC1)C(c1ccco1)N(C(=O)c1ccco1)c1ccc(F)cc1 (centres undefined) | -3.74%
COc1ccc([N+](=O)[O-])cc1NCC(=O)c1ccc(C)cc1 | -0.37%
COc1ccc(N2CCN(C(=O)CNC(=O)c3ccc(Br)o3)CC2)cc1 | -5.34%
Cc1ccc(S(=O)(=O)N2CC(C)N(S(C)(=O)=O)C2)cc1 (centres undefined) | -3.38%
COC(=O)c1ccc(COC(=O)c2cnc(Cl)c(Cl)c2)cc1 | 7.32%
c1ccc2c(-c3nn4nnnc4c4ccccc34)cccc2c1 | -0.16%

Structure (SMILES) | inhibition
COc1ccccc1N(C(=O)Cn1nnc2ccccc21)C(C(=O)NCc1ccco1)c1ccc(C)o1 (centres undefined) | 20.2% (active)
Cc1ccc(-c2nc(-c3cccnc3)sc2CC(=O)Nc2ccc(C)c(Cl)c2)cc1 | -0.63%
Cc1ccc(C)c(NC(=O)c2cc(-c3cc(C)cc(C)c3O)n[nH]2)c1 | 5.71%
Cc1ccnc(NS(=O)(=O)c2ccc(NC(=O)c3oc4ccccc4c3C)cc2)n1 | -4.86%
CSc1ncccc1C(=O)NCc1ccccc1Cl | 0.88%
CCn1c(/C=C/Nc2ccccc2)[n+](CC)c2ccc(C(=O)OCC(F)(F)F)cc21 | -5.62%
Cc1ccc(C(CNC(=O)Nc2ccccc2)N2CCN(C)CC2)cc1 (centres undefined) | -5.22%
CCOC(=O)c1ccc(-n2c(CCC(=O)O)ccc2-c2ccccc2)cc1 | 3.33%
COc1ccccc1C(=O)NCc1nnc(SC(C)C(=O)Nc2nccs2)n1C (centres undefined) | 1.41%
N#Cc1ncc(C(F)(F)F)cc1Oc1cccnc1 | 4%
O=C1C(=O)N(CC2COc3ccccc3O2)c2ccccc21 (centres undefined) | 23.4% (active)
CN(C)Cc1c(C(=O)N/N=C/c2ccccc2OCc2ccc(F)cc2)nnn1-c1nonc1N | 0.8%
COc1ccccc1/C=C/C(=O)NC(=S)N1CCOCC1 | 2.02%
COC(=O)c1cc(NC(=O)Cc2ccccc2[N+](=O)[O-])ccc1Cl | 13.9% (active)
Cc1noc(NS(=O)(=O)c2ccc(NC(=O)c3oc4ccc(F)cc4c3C)cc2)c1C | 9.19%
Cc1cc(CNCc2c(C(=O)N(C)Cc3ccccc3)nc3ccccn23)nn1C | -0.39%
Cc1c(C(=O)NCC(c2ccco2)N2CCCC2)oc2ccc(Cl)cc12 (centres undefined) | -1.9%
COc1cccc(CC2(CO)CCCN(Cc3ccc(OC(F)F)cc3)C2)c1 (centres undefined) | -5.59%
Cc1cc(C(=O)CCl)c(C)n1CC1COc2ccccc2O1 (centres undefined) | 6.71%
Cc1cccc2c1N(CC(=O)OC(C)C)C(=O)C2=O | 4.13%
COc1ccc2[nH]cc(/C=C(/C#N)S(=O)(=O)c3ccccc3)c2c1 | 4.75%
CCCCCCCCCCCCN1C(=O)CSC1c1cccnc1 (centres undefined) | 0.63%
CC(C)CCn1cnc2c1c(=O)n(CC(=O)NC(N)=O)c(=O)n2Cc1ccccc1 | 2.02%
Cc1cccc(NS(=O)(=O)c2ccc(-c3cnc(C4CC4)o3)cc2)c1 | 11.2%
O=C(NCc1ccccc1)c1ccc(S(=O)(=O)Nc2cccc(C(F)(F)F)c2)cc1 | 17.3% (active)
